Data: the antibiotic and cytotoxicity screens of Wong et al. (2023)
Hit rate of the full screen: of about 39,000 compounds, about 1,500 (3.8%) were called active. Shown is part of a subset that was picked to be rich in actives.

tested on: HSkMC (human skeletal muscle cells); test: cytotoxicity call (relative viability < 0.9); conditions: 10 µM

Row | Structure (SMILES) | cytotoxicity call
1 | C[C@@H]1CCCCO[C@H](CN(C)CC2CC2)[C@H](C)CN([C@H](C)CO)C(=O)c2cc(NC(=O)C3CCCCC3)ccc2O1 | inactive
2 | CC[C@@H]1/C=C(\C)C[C@H](C)C[C@H](OC)[C@H]2O[C@@](O)(C(=O)C(=O)N3CCCC[C@H]3C(=O)O[C@H](/C(C)=C/[C@@H]3CC[C@H](Cl)[C@H](OC)C3)[C@H](C)[C@@H](O)CC1=O)[C@H](C)C[C@@H]2OC | inactive
3 | C[C@H]1CN([C@@H](C)CO)C(=O)c2cc(NS(=O)(=O)c3ccccc3)ccc2O[C@H]1CN(C)Cc1ccc(-c2ccccc2)cc1 | inactive
4 | CSC1=NN(C)c2cnn(C)c(=O)c2S1 | inactive
5 | CC(C)(N)C(=O)N[C@H](COCc1ccccc1)C(=O)N1CCC2(CC1)CN(S(C)(=O)=O)c1ccccc12 | active
6 | C[C@H](CO)N1C[C@H](C)[C@@H](CN(C)Cc2ccc(C(F)(F)F)cc2)Oc2ccc(NC(=O)Nc3ccc4c(c3)OCO4)cc2C1=O | inactive
7 | C[C@H](NC(=O)[C@@H](Cc1ccc2ccccc2c1)NC(=O)[C@@H](C)N)C(=O)N[C@@H](Cc1c[nH]c2ccccc12)C(=O)N[C@H](Cc1ccccc1)C(=O)N[C@@H](CCCCN)C(N)=O | inactive
8 | C[C@H]1CN([C@@H](C)CO)C(=O)c2cc(NC(=O)Nc3ccccc3)ccc2O[C@@H]1CN(C)Cc1ccc(Oc2ccccc2)cc1 | inactive
9 | O=C(C[C@@H]1C[C@H]2c3cc(NC(=O)NC4CCCC4)ccc3O[C@H]2[C@H](CO)O1)NCc1ccc2c(c1)OCO2 | inactive
10 | CCC(=O)N[C@@H]1CC[C@H](CC(=O)OC)O[C@@H]1CO | inactive
11 | CN(C)CC#Cc1ccc([C@H]2[C@@H](CO)N3CCCCN(C(=O)CN(C)C)C[C@@H]23)cc1 | inactive
12 | Cn1cnc(S(=O)(=O)N2C[C@H](O)COC[C@@H]3O[C@H](CC(=O)NCc4cc(F)cc(F)c4)CC[C@H]32)c1 | inactive
13 | O=C(Nc1ccc(-c2nc3ccc(NC(=O)c4ccc(NC(=O)c5cccc6ccccc56)cc4)cc3[nH]2)cc1)c1ccc(NC(=O)c2cccc3ccccc23)cc1 | inactive
14 | C=CCNC(=O)[C@H]1[C@@H]2C(=O)O[C@@H](c3ccccc3)[C@@H](c3ccccc3)N2[C@@H](c2ccccc2OCCO)[C@]12C(=O)Nc1ccc(C#CC3(O)CCCCCC3)cc12 | inactive
15 | C[C@@H]1CN([C@@H](C)CO)C(=O)c2cc(NC(=O)CCC(F)(F)F)ccc2O[C@@H](C)CCCCO[C@H]1CN(C)C(=O)Nc1ccccc1 | inactive
16 | OC[C@H]1CC[C@@H]2O[C@H](CCc3ccc(C#Cc4ccccc4)cc3)[C@@H](n3cc(-c4ccccc4)nn3)C[C@@H]2O1 | inactive
17 | Cc1ccc(S(=O)(=O)Nc2ccc3c(c2)C(=O)N([C@H](C)CO)C[C@H](C)[C@@H](CN(C)C(=O)NC(C)C)O3)cc1 | inactive
18 | C[C@H]1CCCCO[C@@H](CN(C)Cc2ccc(C(=O)O)cc2)[C@@H](C)CN([C@@H](C)CO)C(=O)c2cc(NC(=O)Nc3cccc4ccccc34)ccc2O1 | inactive
19 | O=C(c1ccc(Cl)cc1)n1c2ccccc2c2ccccc21 | inactive

Row | Structure (SMILES) | cytotoxicity call
20 | C[C@H](CO)N1C[C@H](C)[C@H](CN(C)C(=O)Nc2ccc(C(F)(F)F)cc2)Oc2c(NS(=O)(=O)c3ccc(Cl)cc3)cccc2C1=O | active
21 | C[C@@H]1CN([C@H](C)CO)C(=O)c2cc(NC(=O)Nc3ccccc3)ccc2O[C@@H]1CN(C)Cc1ccc(Cl)c(Cl)c1 | inactive
22 | C[C@H](CO)N1C[C@H](C)[C@@H](CN(C)C(=O)Nc2ccc3c(c2)OCO3)Oc2ccc(NC(=O)c3ccncc3)cc2CC1=O | inactive
23 | C[C@@H]1CN([C@@H](C)CO)C(=O)c2c(c3ccccc3n2C)-c2ccccc2CO[C@H]1CN(C)Cc1ccc(C(F)(F)F)cc1 | active
24 | C[C@@H]1CCCCO[C@H](CN(C)C(=O)Nc2cccc3ccccc23)[C@H](C)CN([C@H](C)CO)C(=O)c2cc(NS(=O)(=O)c3cn(C)cn3)ccc2O1 | active
25 | C[C@@H]1CCCCO[C@@H](CN(C)S(=O)(=O)c2ccccc2)[C@H](C)CN([C@H](C)CO)C(=O)c2cc(NC(=O)NC3CCCCC3)ccc2O1 | inactive
26 | CN1C(=O)c2cc(NC(=O)C3CCOCC3)ccc2OC[C@@H]2O[C@H](CC(=O)NCc3ccccc3F)CC[C@@H]21 | inactive
27 | C[C@H](CO)N1C[C@H](C)[C@H](CN(C)C(=O)NC2CCCCC2)Oc2ccc(NS(=O)(=O)c3cn(C)cn3)cc2C1=O | inactive
28 | C[C@H](CO)N1C[C@H](C)[C@@H](CN(C)C(=O)Nc2ccc(F)cc2)Oc2c(NS(=O)(=O)c3cn(C)cn3)cccc2C1=O | inactive
29 | COc1ccc(NC(=O)N2C[C@@H](O)COC[C@@H]3O[C@H](CC(=O)NC4Cc5ccccc5C4)CC[C@H]32)cc1 | inactive
30 | C[C@@H]1CN([C@@H](C)CO)C(=O)c2cc(NC(=O)Cc3ccccc3)ccc2O[C@@H](C)CCCCO[C@@H]1CN(C)C(=O)Nc1cccc2ccccc12 | inactive
31 | C[C@H](CO)N1C[C@H](C)[C@H](CN(C)S(=O)(=O)c2ccc(Cl)cc2)Oc2ccc(NC(=O)CCN3CCOCC3)cc2CC1=O | inactive
32 | CC(C)NC(=O)N(C)C[C@@H]1Oc2ccc(NS(=O)(=O)c3ccccc3)cc2C(=O)N([C@H](C)CO)C[C@@H]1C | inactive
33 | CO[C@@H]1CN(C)C(=O)c2ccc(NC(=O)NC(C)C)cc2OC[C@@H](C)N(Cc2ccc(-c3ccccn3)cc2)C[C@H]1C | inactive
34 | C[C@H]1CN([C@@H](C)CO)C(=O)c2cc(NC(=O)Nc3ccc(C(F)(F)F)cc3)ccc2O[C@@H]1CN(C)S(=O)(=O)c1ccc(F)cc1 | inactive
35 | CCc1nc2ccc(C(=O)NC3CCN(Cc4ccccc4)CC3)cn2c1N(C)Cc1cc2ccccc2s1 | active
36 | C[C@@H]1CN([C@@H](C)CO)C(=O)c2cc(NS(=O)(=O)c3ccc(Cl)cc3)ccc2O[C@H]1CN(C)Cc1ccc(Cl)c(Cl)c1 | active
37 | CC(C)N1C[C@H](C)[C@@H](CN(C)Cc2ccc(Oc3ccccc3)cc2)Oc2c(NC(=O)C3CCN(C)CC3)cccc2C1=O | inactive
38 | CNC(=O)CN1CCN2CCN(CC(=O)NC)CC(=O)[O][Gd]([O]C(=O)C2)[O]C(=O)C1 | inactive

Row | Structure (SMILES) | cytotoxicity call
39 | COc1ccc(S(=O)(=O)N(C)C[C@H]2OCCCC[C@H](C)Oc3ccc(NC(=O)c4ccccc4)cc3C(=O)N([C@@H](C)CO)C[C@H]2C)cc1 | inactive
40 | COC1=C2C[C@@H](C)C[C@H](OC)[C@H](O)[C@@H](C)/C=C(\C)[C@H](OC(N)=O)[C@@H](OC)/C=C\C=C(/C)C(=O)NC(=CC1=O)C2=O | inactive
41 | C[C@H]1CN([C@@H](C)CO)C(=O)c2cc(NC(=O)Nc3ccccc3)ccc2O[C@H]1CN(C)C(=O)Nc1cccc2ccccc12 | inactive
42 | C[C@@H]1CN([C@@H](C)CO)C(=O)c2cc(NC(=O)Nc3ccc(F)cc3)ccc2O[C@H]1CN(C)Cc1ccc(-c2ccccc2)cc1 | active
43 | C[C@@H]1CN([C@H](C)CO)C(=O)Cc2cc(NC(=O)CCCCCC(=O)Nc3ccccc3N)ccc2O[C@H]1CN(C)CC1CCCCC1 | inactive
44 | C[C@@H]1CCCCO[C@H](CN(C)C(=O)c2ccccc2)[C@H](C)CN([C@H](C)CO)C(=O)c2cc(NC(=O)C3CCCCC3)ccc2O1 | inactive
45 | COc1ccccc1CNC(=O)C[C@@H]1C[C@@H]2c3cc(NC(=O)c4ccc5c(c4)OCO5)ccc3O[C@@H]2[C@@H](CO)O1 | inactive
46 | CC(C)NC(=O)Nc1ccc2c(c1)C(=O)N([C@H](C)CO)C[C@@H](C)[C@@H](CN(C)C(=O)NC1CCCCC1)O2 | inactive
47 | C[C@H]1CCCCO[C@@H](CN(C)Cc2ccccc2)[C@@H](C)CN([C@@H](C)CO)C(=O)c2cc(NC(=O)c3ccncc3)ccc2O1 | inactive
48 | C[C@@H]1CCCCO[C@@H](CN(C)C(=O)Nc2cccc3ccccc23)[C@@H](C)CN([C@H](C)CO)C(=O)c2cc(NC(=O)Nc3ccc(C(F)(F)F)cc3)ccc2O1 | active
49 | C=CCC[C@@H](Cc1ccc(F)cc1)C(=O)OC[C@H]1CCCN1C(=O)[C@@H](CC=C)CC(=O)N(CCO)Cc1ccccc1 | inactive
50 | C[C@H]1CN([C@@H](C)CO)C(=O)c2cc(NS(=O)(=O)c3ccc(F)cc3)ccc2O[C@H]1CN(C)Cc1ccc(Cl)c(Cl)c1 | inactive
51 | CC(C)CC#Cc1ccc2c(c1)O[C@@H](CN(C)C(=O)c1cnccn1)[C@@H](C)CN([C@H](C)CO)S2(=O)=O | inactive
52 | CCNc1cc(=N)n(CC)c2n[nH]c(N)c12 | inactive
53 | CN1C(=O)C[C@H](C(=O)O)[C@H]1c1cccnc1 | inactive
54 | C[C@@H]1CCCCO[C@H](CN(C)C(=O)c2ccccc2)[C@@H](C)CN([C@H](C)CO)C(=O)c2cc(NC(=O)C3CCCCC3)ccc2O1 | inactive
55 | CCN(CC)CCNC(=O)c1c(C)[nH]c(/C=C2/C(=O)Nc3ccc(-c4csc(-c5ccccc5)n4)cc32)c1C | active
56 | C[n+]1cc2c3c(ccc2c2ccc4cc5c(cc4c21)OCO5)OCO3.[Cl-] | active
57 | C[C@@H]1CCCCO[C@@H](CN(C)Cc2ccc3c(c2)OCO3)[C@@H](C)CN([C@H](C)CO)C(=O)c2cc(NS(=O)(=O)c3ccc(Cl)cc3)ccc2O1 | inactive
